Measurements taken from PubChem BioAssay (EPA / NIEHS).
Calls of active or inactive are those of the source. Rule for the calls: active = hit-call score of the fitted dose curve at least 0.9, where 1 is the maximum; inactive = score below 0.9.

Experiments:
[1] = APR_HepG2_NuclearSize_72hr: Apredica 72-hour HepG2 Assay for Nuclear Size (AID 2282925); conditions: high-content imaging, actives raise or lower the signal
Method in brief: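 Read-out: nuclear diameter from Hoechst 33342 images (ArrayScan, 20x, six fields/well), via cell-cycle image analysis. HepG2 were dosed 0.39–200 uM for 72 hr in 0.5% DMSO. Bidirectional fit relative to DMSO.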

[2] = ATG_CRE_CIS: Attagene CIS-FACTORIAL HepG2 Assay for human cAMP Responsive Element (CRE) binding protein 3 (AID 2282926); conditions: HepG2 CRE cis-reporter, Attagene multiplexed mRNA; actives raise or lower the signal
Method in brief: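 Liver-derived HepG2, transfected with a CRE-containing reporter panel, exposed 24 h; transcript levels sized and quantified by capillary electrophoresis of labelled amplicons; signal changes either way referenced to vehicle.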

[3] = molecular target: CCAAT/enhancer-binding protein beta (Homo sapiens) (UniProt P17676); test: ATG_C_EBP_CIS: Attagene CIS-FACTORIAL HepG2 Assay for human CCAAT/Enhancer Binding Protein (C/EBP) beta (AID 2282927); conditions: HepG2 Attagene cis-factorial transcription factor reporter; actives raise or lower the signal
Method in brief: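 HepG2, transient MRTU transfection, 24 h treatment. RT-PCR plus CE fluorescence; DMSO negative control, bidirectional fit.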

[4] = ATG_CMV_CIS: Attagene CIS-FACTORIAL HepG2 Assay for human CMV (Internal Marker) (AID 2282928); conditions: HepG2 CMV promoter reporter, transcription factor profiling; actives raise or lower the signal;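 note: endpoint acts as a background internal control marker rather than a target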
Method in brief: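 Bidirectional fits against DMSO are applied to reporter mRNA, read by RT-PCR with capillary electrophoresis, from HepG2 cells exposed 24 h. The endpoint serves as an internal CMV background marker within the cis-factorial reporter panel.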

[5] = ATG_DR4_LXR_CIS: Attagene CIS-FACTORIAL HepG2 Assay for human Liver X Receptor (LXR), DR4 submotif (AID 2282929); conditions: HepG2 Attagene DR4 cis-reporter, mRNA transcription; actives raise or lower the signal
Method in brief: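 Readout: reporter transcript fluorescence after RT-PCR and capillary electrophoresis, fitted bidirectionally against DMSO controls. Human HepG2 liver cells carried transiently transfected multiplexed reporter constructs; endogenous transcription factor activity measured 24 h post-dosing.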

[6] = molecular target: Aryl hydrocarbon receptor (Homo sapiens) (UniProt P35869); test: ATG_Ahr_CIS: Attagene CIS-FACTORIAL HepG2 Assay for human Aryl Hydrocarbon Receptor (Ahr) (AID 2282930); conditions: HepG2 AhR cis-factorial reporter transcription; actives raise or lower the signal
Method in brief: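 Endogenous factor activity is tracked through cis-promoter reporter units transfected into HepG2 cells. Transcript levels at 24 h are read by fluorescent RT-PCR and capillary electrophoresis, with activity in either direction scored relative to DMSO.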

[7] = ATG_AP_1_CIS: Attagene CIS-FACTORIAL HepG2 Assay for human Activator Protein 1 (AP-1) (AID 2282931); conditions: HepG2 Attagene cis-factorial AP-1 reporter mRNA; actives raise or lower the signal
Method in brief: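 Reporter transcripts were measured 24 h after dosing by RT-PCR and capillary electrophoresis of fluorescent fragments. Cells: HepG2 carrying transfected cis-regulated reporter constructs reading endogenous factor activity. Gain or loss fitted against DMSO.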

[8] = ATG_AP_2_CIS: Attagene CIS-FACTORIAL HepG2 Assay for human Activator Protein 2 (AP-2) (AID 2282932); conditions: HepG2 AP-2 cis-reporter, Attagene transcription factor profiling; actives raise or lower the signal
Method in brief: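 Liver-derived HepG2 line, cis-reporter system measuring endogenous factors; 24 h dosing; reporter mRNA detected by fluorescent RT-PCR and capillary electrophoresis.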

[9] = ATG_BRE_CIS: Attagene CIS-FACTORIAL HepG2 Assay for human Bone Morphogenetic Protein (BMP) Response Element (BRE) (AID 2282933); conditions: HepG2 BMP response element reporter, Attagene transcription factor profiling; actives raise or lower the signal
Method in brief: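 HepG2 cells transiently transfected with multiplexed cis-element reporter units were dosed with chemical for 24 h. Reporter mRNA was measured by RT-PCR with fluorescent labelling, HpaI digestion and capillary electrophoresis; bidirectional fitting relative to DMSO.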

[10] = molecular target: Transcription factor E2F1 (Homo sapiens) (UniProt Q01094); test: ATG_E2F_CIS: Attagene CIS-FACTORIAL HepG2 Assay for human E2F Transcription Factor 1 (AID 2282935); conditions: HepG2 Attagene cis-reporter, E2F reporter RNA transcripts; actives raise or lower the signal
Method in brief: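 Liver-derived HepG2 cells expressing transfected promoter-driven reporter units received test chemical for 24 hours. Signal gains or losses were fitted bidirectionally against DMSO.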

[11] = ATG_E_Box_CIS: Attagene CIS-FACTORIAL HepG2 Assay for human Enhancer Box (E-box) (AID 2282936); conditions: HepG2 E-box cis-reporter transcription, actives raise or lower the signal
Method in brief: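 In this cell-based setup, HepG2 cells bearing transfected promoter-driven reporter units were exposed to chemicals for 24 h; reporter transcripts were amplified, 6-FAM-labelled, cut with HpaI and sized by capillary electrophoresis.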

[12] = ATG_M_61_CIS: Attagene CIS-FACTORIAL HepG2 Assay for M61 Transcription Factor (Internal Marker) (AID 2282937); conditions: HepG2 Attagene CIS-FACTORIAL M61 internal marker reporter; actives raise or lower the signal
Method in brief: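 Readout: fluorescent reporter mRNA fragments resolved by capillary electrophoresis after RT-PCR. Transiently transfected human HepG2 cells carried MRTU constructs reporting endogenous TF activity; 24 h chemical exposure; gain or loss of signal fitted relative to DMSO.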

[13] = ATG_EGR_CIS: Attagene CIS-FACTORIAL HepG2 Assay for human Early Growth Response 1 (EGR1) (AID 2282938); conditions: HepG2 Attagene CIS-FACTORIAL EGR reporter mRNA; actives raise or lower the signal
Method in brief: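 Read-out: fluorescent reporter-mRNA fragments resolved by capillary electrophoresis after RT-PCR, 24 h post-dose in transiently transfected HepG2. Endogenous transcription-factor activity reported via cis-element-regulated reporter units; gain or loss fitted relative to DMSO.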

[14] = ATG_M_19_CIS: Attagene CIS-FACTORIAL HepG2 Assay for M19 Transcription Factor (Internal Marker) (AID 2282939); conditions: HepG2 Attagene CIS-FACTORIAL M19 internal marker reporter; actives raise or lower the signal
Method in brief: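 HepG2 cells transiently transfected with cis-regulated multiple reporter transcription units were dosed for 24 h; reporter mRNA was quantified by RT-PCR, 6-FAM primer-extension labelling, HpaI digestion and capillary electrophoresis, with bidirectional fitting against DMSO baseline.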

[15] = ATG_ERE_CIS: Attagene CIS-FACTORIAL HepG2 Assay for Estrogen Response Element (ERE) (AID 2282940); conditions: HepG2 ERE cis-reporter, Attagene RNA transcript; actives raise or lower the signal
Method in brief: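 HepG2 cells transiently transfected with cis-promoter-driven multiplexed reporter transcription units report endogenous TF activity. After 24 h compound exposure, reporter mRNA is quantified by RT-PCR with capillary electrophoresis fluorescence; bidirectional fitting versus DMSO baseline.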

[16] = ATG_Ets_CIS: Attagene CIS-FACTORIAL HepG2 Assay for human Erythroblast Transformation Specific (ETS) (AID 2282941); conditions: HepG2 ETS cis-reporter transcription, actives raise or lower the signal
Method in brief: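 Endogenous transcription factor activity read as reporter mRNA via RT-PCR and capillary electrophoresis, with gain or loss fitted bidirectionally against DMSO. Human HepG2 liver cells, transiently transfected CIS reporter constructs, 24 h exposure.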

[17] = molecular target: Hepatocyte nuclear factor 3-beta (Homo sapiens) (UniProt Q9Y261); test: ATG_FoxA2_CIS: Attagene CIS-FACTORIAL HepG2 Assay for human Forkhead box A2 (FOXA2) (AID 2282942); conditions: HepG2 cis-reporter transcription factor activity, 24 h; actives raise or lower the signal
Method in brief: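 Readout: fluorescent reporter transcripts resolved by capillary electrophoresis after RT-PCR. Transiently transfected HepG2, 24 h compound exposure, endogenous TF activity at cis promoter elements. Gain or loss of signal fitted relative to DMSO.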

[18] = ATG_FoxO_CIS: Attagene CIS-FACTORIAL HepG2 Assay for human Forkhead box O (FoxO) (AID 2282943); conditions: HepG2 Attagene cis-reporter, FoxO element, mRNA; actives raise or lower the signal
Method in brief: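 Transfected HepG2 reporter cells exposed to test chemical for 24 h; reporter RNA measured by reverse transcription, PCR and fluorescent capillary electrophoresis; curves fitted for increases and decreases against DMSO.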

[19] = ATG_GATA_CIS: Attagene CIS-FACTORIAL HepG2 Assay for human GATA Binding Protein (AID 2282944); conditions: HepG2 GATA cis-element reporter, Attagene multiplex mRNA; actives raise or lower the signal
Method in brief: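 HepG2 cells transiently transfected with multiplexed cis-element reporter units reflecting endogenous transcription factor activity; reporter mRNA measured after 24 h dosing by RT-PCR, 6-FAM labeling, HpaI digestion and capillary electrophoresis. Bidirectional fitting versus DMSO baseline.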

[20] = molecular target: Retinoic acid receptor alpha (Homo sapiens) (UniProt P10276); test: ATG_DR5_RAR_CIS: Attagene CIS-FACTORIAL HepG2 Assay for human Retinoic Acid Receptor Alpha (RARE), DR5 submotif (AID 2282934); conditions: HepG2 Attagene cis-factorial RARE DR5 reporter, mRNA; actives raise or lower the signal
Method in brief: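 After 24 h of chemical exposure, transiently transfected HepG2 cells were lysed for total RNA; the DR5-regulated reporter transcript was quantified via RT-PCR and capillary electrophoresis, with activity fitted bidirectionally against DMSO.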

Measured: AC50

Chain of CCAAT/enhancer-binding protein beta (Homo sapiens) (P17676 whole entry, looked up): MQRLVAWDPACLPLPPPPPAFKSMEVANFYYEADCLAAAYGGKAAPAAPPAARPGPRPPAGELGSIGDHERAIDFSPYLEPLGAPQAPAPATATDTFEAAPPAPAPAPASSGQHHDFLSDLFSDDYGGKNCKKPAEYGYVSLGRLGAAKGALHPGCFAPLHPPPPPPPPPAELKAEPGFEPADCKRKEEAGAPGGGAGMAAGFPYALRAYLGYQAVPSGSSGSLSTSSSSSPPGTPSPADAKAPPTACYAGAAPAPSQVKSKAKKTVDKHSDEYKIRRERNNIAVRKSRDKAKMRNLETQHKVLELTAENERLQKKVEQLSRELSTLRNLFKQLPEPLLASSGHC
Chain of Retinoic acid receptor alpha (Homo sapiens) (P10276 whole entry, looked up): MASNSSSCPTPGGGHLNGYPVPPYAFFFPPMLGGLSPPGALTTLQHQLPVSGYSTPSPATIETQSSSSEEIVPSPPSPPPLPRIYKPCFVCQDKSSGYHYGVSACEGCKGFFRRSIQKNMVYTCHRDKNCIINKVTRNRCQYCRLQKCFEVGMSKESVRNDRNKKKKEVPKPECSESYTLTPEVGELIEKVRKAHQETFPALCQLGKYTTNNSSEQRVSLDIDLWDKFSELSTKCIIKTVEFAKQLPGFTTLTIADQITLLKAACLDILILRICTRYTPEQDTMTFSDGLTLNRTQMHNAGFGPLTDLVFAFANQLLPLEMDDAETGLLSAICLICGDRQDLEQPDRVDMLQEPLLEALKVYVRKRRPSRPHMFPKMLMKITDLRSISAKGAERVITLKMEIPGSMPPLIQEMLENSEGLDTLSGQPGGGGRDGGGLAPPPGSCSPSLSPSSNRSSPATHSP
Chain of Hepatocyte nuclear factor 3-beta (Homo sapiens) (Q9Y261 whole entry, looked up): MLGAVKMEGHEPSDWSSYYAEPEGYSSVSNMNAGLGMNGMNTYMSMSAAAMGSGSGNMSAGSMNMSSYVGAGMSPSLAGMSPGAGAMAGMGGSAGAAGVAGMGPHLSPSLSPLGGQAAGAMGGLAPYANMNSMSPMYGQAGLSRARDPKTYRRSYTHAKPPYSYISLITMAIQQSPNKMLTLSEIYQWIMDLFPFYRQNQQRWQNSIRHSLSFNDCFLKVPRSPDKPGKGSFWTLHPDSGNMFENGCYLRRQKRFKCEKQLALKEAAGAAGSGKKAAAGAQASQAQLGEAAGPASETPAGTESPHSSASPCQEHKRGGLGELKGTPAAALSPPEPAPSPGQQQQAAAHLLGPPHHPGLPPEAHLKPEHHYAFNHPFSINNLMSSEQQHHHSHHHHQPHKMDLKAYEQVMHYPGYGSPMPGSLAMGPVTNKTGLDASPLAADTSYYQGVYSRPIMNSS
Chain of Transcription factor E2F1 (Homo sapiens) (Q01094 whole entry, looked up): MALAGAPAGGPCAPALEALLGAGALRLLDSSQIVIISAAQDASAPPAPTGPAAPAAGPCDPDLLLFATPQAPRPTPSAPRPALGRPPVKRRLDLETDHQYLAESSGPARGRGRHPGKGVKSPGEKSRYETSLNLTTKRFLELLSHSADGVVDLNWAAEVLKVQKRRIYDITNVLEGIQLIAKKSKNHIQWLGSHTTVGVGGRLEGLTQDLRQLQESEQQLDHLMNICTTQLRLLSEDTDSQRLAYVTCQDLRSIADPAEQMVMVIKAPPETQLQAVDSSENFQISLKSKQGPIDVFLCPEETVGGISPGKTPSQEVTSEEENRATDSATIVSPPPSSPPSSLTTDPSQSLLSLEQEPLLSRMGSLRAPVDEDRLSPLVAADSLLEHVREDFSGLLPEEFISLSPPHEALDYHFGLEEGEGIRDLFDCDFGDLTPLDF
Chain of Aryl hydrocarbon receptor (Homo sapiens) (P35869 whole entry, looked up): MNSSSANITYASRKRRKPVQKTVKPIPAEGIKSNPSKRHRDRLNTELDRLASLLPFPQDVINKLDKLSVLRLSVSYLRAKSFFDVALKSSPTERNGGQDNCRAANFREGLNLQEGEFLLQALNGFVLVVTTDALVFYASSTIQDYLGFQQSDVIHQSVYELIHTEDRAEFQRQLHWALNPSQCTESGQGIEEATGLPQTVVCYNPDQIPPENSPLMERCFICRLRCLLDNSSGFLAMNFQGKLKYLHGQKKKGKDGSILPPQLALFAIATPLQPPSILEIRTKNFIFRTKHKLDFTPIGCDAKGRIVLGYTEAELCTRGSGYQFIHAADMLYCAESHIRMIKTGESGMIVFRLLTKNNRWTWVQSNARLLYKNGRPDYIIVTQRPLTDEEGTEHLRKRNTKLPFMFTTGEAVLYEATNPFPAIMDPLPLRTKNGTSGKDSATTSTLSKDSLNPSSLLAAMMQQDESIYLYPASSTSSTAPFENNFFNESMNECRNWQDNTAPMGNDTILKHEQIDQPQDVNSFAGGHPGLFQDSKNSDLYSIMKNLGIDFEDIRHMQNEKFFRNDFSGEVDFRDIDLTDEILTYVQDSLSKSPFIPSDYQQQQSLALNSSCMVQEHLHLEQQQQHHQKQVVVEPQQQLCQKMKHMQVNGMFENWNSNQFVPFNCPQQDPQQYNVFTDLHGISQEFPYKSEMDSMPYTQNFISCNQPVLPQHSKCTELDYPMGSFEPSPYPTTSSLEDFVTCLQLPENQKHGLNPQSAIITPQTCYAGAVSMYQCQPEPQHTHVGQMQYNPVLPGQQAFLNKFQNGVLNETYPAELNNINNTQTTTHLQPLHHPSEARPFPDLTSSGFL

Cc1cc(NC(=O)C(=O)O)cc(C)c1Oc1ccc(O)c2c1CCC2
active: [5] 156 µM
not listed: [20]
inactive: all other assays above

Cc1cccc(Nc2cc(Cl)nc(SCC(=O)O)n2)c1C
not listed: [2]
inactive: all other assays above

Cc1cccc([N+](=O)[O-])c1C
not listed: [3]
inactive: all other assays above

C1CCC(SSC2CCCCC2)CC1
active: [4] 65.6 µM | [6] 66.3 µM | [7] 125 µM | [15] 56.7 µM
not listed: [3] | [17]
inactive: all other assays above

CC(C)c1ccc(C(=O)N=C(N)N)cc1S(C)(=O)=O
active: [15] 71.7 µM
not listed: [3]
inactive: all other assays above

Cc1oc(-c2ccccc2)nc1CCOc1cccc2c1ccn2CCC(=O)O
active: [4] 19.8 µM | [5] 19.8 µM | [15] 0.066 µM | [17] 1.86 µM
not listed: [3]
inactive: all other assays above

Cc1ccc(Cl)cc1
not listed: [3] | [17] | [20]
inactive: all other assays above

CCCCCCCCCCCCCCCC
not listed: [3]
inactive: all other assays above

Nc1ccc2c(c1)C(=O)c1ccccc1C2=O
active: [15] 7.14 µM
not listed: [2]
inactive: all other assays above

COc1ccc(S(=O)(=O)N2C(=O)[C@@](c3ccccc3OC)(N3C[C@H](O)C[C@H]3C(=O)N(C)C)c3cc(Cl)ccc32)c(OC)c1
active: [1] 130 µM | [2] 87.9 µM | [5] 26.1 µM | [6] 29.9 µM | [7] 27.6 µM | [9] 55.5 µM | [13] 36.7 µM | [16] 83.5 µM | [17] 132 µM
not listed: [3]
inactive: all other assays above

Cc1nc(C)nc(N2C[C@@H](C)N(c3ccnc([C@@H](C)O)n3)[C@@H](C)C2)n1
active: [7] 23.1 µM
not listed: [3] | [17]
inactive: all other assays above

CC(CO)OC(C)CO (centres undefined) (tested in a mixture with another compound)
not listed: [3] | [17] | [20]
inactive: all other assays above

CCCCCC(=O)O
active: [6] 82.2 µM
not listed: [2]
inactive: all other assays above

CCCCCCC(=O)OCC
active: [15] 34.7 µM
not listed: [3]
inactive: all other assays above

COC(=O)c1ccc(O)cc1
active: [15] 67.4 µM
not listed: [3]
inactive: all other assays above
